Assay results: the supplement of paper PMC8975748
Structures can show the parent of a compound that is named as a salt.

Each compound was assayed on Saccharomyces cerevisiae BY4741 SeMeCo community (assay: z-score of subpopulation abundance vs DMSO median, subpopulation auxotrophic for HL; higher = larger share of this subpopulation than in DMSO controls). Settings: 10 µM; 24 h; SM minimal medium; subpopulation (auxotrophy): HL.
Method: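 Fluorescent four-plasmid SeMeCo (self-establishing metabolically cooperating S. cerevisiae BY4741 community; plasmids pH-mRuby2, pL-mWasabi, pU-eCFP, pM-TagRFP657) was grown 24 h in minimal SM medium with each Selleck FDA-approved drug at 10 µM in 384-well plates. Cells were fixed and imaged by high-content confocal microscopy. For each auxotrophic subpopulation (and the prototroph), a z-score gives the deviation from the DMSO vehicle-control population median.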

Row | Structure (SMILES) | z-score of subpopulation abundance
1 | C=CC[N+]1([C@H]2C[C@H]3[C@@H]4CC[C@H]5C[C@H](O)[C@@H](N6CCOCC6)C[C@]5(C)[C@H]4CC[C@]3(C)[C@H]2OC(C)=O)CCCC1 [Rocuronium Bromide] | -0.71
2 | CN[C@@H]1[C@@H](O)[C@@H](O[C@@H]2[C@@H](O)[C@H](O[C@H]3O[C@H](CN)[C@@H](O)[C@H](O)[C@H]3O)[C@@H](N)C[C@H]2NC(=O)[C@@H](O)CN)OC[C@]1(C)O [Isepamicin Sulphate] | -1.07
3 | Cc1cc(O)cc(C)c1Cl [Chloroxylenol] | 0.81
4 | Cc1onc(-c2ccccc2Cl)c1C(=O)N[C@@H]1C(=O)N2[C@@H]1SC(C)(C)[C@@H]2C(=O)O [Cloxacillin Sodium] | -0.33
5 | N=C(N)NS(=O)(=O)c1ccc(N)cc1 [Sulfaguanidine] | -0.4
6 | COc1cc(C(C)=O)ccc1OCCCN1CCC(c2noc3cc(F)ccc23)CC1 [Iloperidone] | 0.55
7 | Cc1cc(NS(=O)(=O)c2ccc(N)cc2)nc(C)n1 [sulfaisodimidine] | -0.94
8 | CC1(C)S[C@@H]2[C@H](NC(=O)C(C(=O)O)c3ccccc3)C(=O)N2[C@H]1C(=O)O (stereo not given in full) [Carbenicillin disodium] | -0.49
9 | Cc1cc(CC(C)CC(C)(C)C)n(O)c(=O)c1 (stereo not given) [Piroctone Olamine] | 14.6
10 | COc1nc2ccc(Br)cc2cc1[C@@H](c1ccccc1)[C@@](O)(CCN(C)C)c1cccc2ccccc12 [Bedaquiline fumarate] | 0.4
11 | CCn1cc(C(=O)O)c(=O)c2cc(F)c(N3CCNCC3)nc21 [Enoxacin] | 0.3
12 | OC(CCCN1CCCCC1)(c1ccccc1)c1ccccc1 [Diphenidol HCl] | -0.42
13 | CC[C@H](C)C(=O)O[C@H]1C[C@@H](C)C=C2C=C[C@H](C)[C@H](CC[C@@H]3C[C@@H](O)CC(=O)O3)[C@H]21 [Lovastatin] | 0.97
14 | CC(C(=O)O)c1ccc2c(c1)[nH]c1ccc(Cl)cc12 (stereo not given) [Carprofen] | 1.64
15 | N[C@H]1CONC1=O [L-Cycloserine] | 3.71
16 | CCOc1ccc2ccccc2c1C(=O)N[C@@H]1C(=O)N2[C@@H]1SC(C)(C)[C@@H]2C(=O)O [Nafcillin Sodium] | -0.51
17 | CCCCCCCCCCCCCCCC[N+](C)(C)C [Cetrimonium Bromide (CTAB)] | 10.9
18 | C[C@]1(COc2ccc(N3CCC(Oc4ccc(OC(F)(F)F)cc4)CC3)cc2)Cn2cc([N+](=O)[O-])nc2O1 [Delamanid] | 0.9
19 | C[C@]12CC[C@@H]3c4ccc(O)cc4CC[C@H]3[C@@H]1CCC2=O [Estrone] | -0.05
20 | CO[C@H]1C[C@@H]2CC[C@@H](C)[C@@](O)(O2)C(=O)C(=O)N2CCCC[C@H]2C(=O)O[C@H]([C@H](C)C[C@@H]2CC[C@H](n3cnnn3)[C@H](OC)C2)CC(=O)[C@H](C)/C=C(\C)[C@@H](O)[C@@H](OC)C(=O)[C@H](C)C[C@H](C)/C=C/C=C/C=C/1C [Zotarolimus(ABT-578)] | 15.7

Row | Structure (SMILES) | z-score of subpopulation abundance
21 | CC[C@@H]([C@H](C)O)n1ncn(-c2ccc(N3CCN(c4ccc(OC[C@@H]5CO[C@@](Cn6cncn6)(c6ccc(F)cc6F)C5)cc4)CC3)cc2)c1=O [Posaconazole] | 10.8
22 | Cc1cc(=O)n(-c2ccccc2)n1C [Antipyrine] | -0.85
23 | Cn1cc(C(=O)[C@@H]2CCc3[nH]cnc3C2)c2ccccc21 [Ramosetron Hydrochloride] | -0.22
24 | CCC(=O)Oc1ccc2c(c1)CCC1C2CCC2(C)C(OC(=O)CC)CCC12 (stereo not drawn) [Estradiol dipropionate(17-Beta-Estradiol-3,17-Dipropionate)] | -0.96
25 | COc1cc(/C=C/C(=O)N2CCN(CC(=O)N3CCCC3)CC2)cc(OC)c1OC [Cinepazide maleate] | -0.2
26 | CCN(CC)CC#CCOC(=O)C(O)(c1ccccc1)C1CCCCC1 (stereo not given) [Oxybutynin] | -0.47
27 | NC[C@H]1O[C@H](O[C@H]2[C@H](O)[C@@H](O[C@H]3O[C@H](CO)[C@@H](O)[C@H](N)[C@H]3O)[C@H](N)C[C@@H]2N)[C@H](O)[C@@H](O)[C@@H]1O [Kanamycin sulfate] | 1.08
28 | CCc1c2c(nc3ccc(OC(=O)N4CCC(N5CCCCC5)CC4)cc13)-c1cc3c(c(=O)n1C2)COC(=O)[C@]3(O)CC [Irinotecan HCl Trihydrate] | 0.06
29 | CCCc1nn(C)c2c(=O)[nH]c(-c3cc(S(=O)(=O)N4CCN(C)CC4)ccc3OCC)nc12 [Sildenafil Citrate] | -0.89
30 | Cn1nnc(-c2ccc(-c3ccc(N4C[C@H](COP(=O)(O)O)OC4=O)cc3F)cn2)n1 [Tedizolid Phosphate] | -0.86
31 | CC(=O)[C@@]1(O)CC[C@H]2[C@@H]3C[C@H](C)C4=CC(=O)CC[C@]4(C)[C@H]3CC[C@@]21C [Medroxyprogesterone] | 0.3
32 | CN(C)CC/C=C1/c2ccccc2Sc2ccc(Cl)cc21 [Chlorprothixene] | -0.06
33 | CCCNCC(O)COc1ccccc1C(=O)CCc1ccccc1 (stereo not given) [Propafenone HCl] | -0.37
34 | CC(C)(O/N=C(\C(=O)N[C@@H]1C(=O)N2C(C(=O)[O-])=C(C[n+]3ccccc3)CS[C@H]12)c1csc(N)n1)C(=O)O [Ceftazidime] | 0.02
35 | C[C@@H]1C/C=C/C=C/C=C/C=C/[C@H](O[C@@H]2O[C@H](C)[C@@H](O)[C@H](N)[C@@H]2O)C[C@@H]2O[C@](O)(C[C@@H](O)C[C@H]3O[C@@H]3/C=C/C(=O)O1)C[C@H](O)[C@H]2C(=O)O [Natamycin] | 22.5
36 | COc1ccc2[nH]c([S+]([O-])Cc3ncc(C)c(OC)c3C)nc2c1 (stereo not given) [Omeprazole] | 2.48
37 | CC[C@H]1OC(=O)C[C@@H](O)[C@H](C)[C@@H](O[C@@H]2O[C@H](C)[C@@H](O)[C@H](N(C)C)[C@H]2O)[C@@H](CCN2C[C@H](C)C[C@H](C)C2)C[C@@H](C)C(=O)/C=C/C(C)=C/[C@@H]1CO[C@@H]1O[C@H](C)[C@@H](O)[C@@H](OC)[C@H]1OC [Tilmicosin] | 1.91
38 | Cc1cc(/C=C/c2ccc3cc(N(C)C)ccc3[n+]2C)c(C)n1-c1ccccc1 [pyrvinium] | -1.44
39 | O=C(Nc1c(Cl)cncc1Cl)c1ccc(OC(F)F)c(OCC2CC2)c1 [Roflumilast] | -0.5
40 | CNCC[C@@H](Oc1ccccc1C)c1ccccc1 [Atomoxetine HCl] | -0.43
